Values joined by “and” are separate entries in the source; they are usually repeats but may differ in a detail not shown here. Identical values can stand only once. Active and inactive are the calls of the source. Rule for the calls: active = hit-call score of the fitted dose curve at least 0.9, where 1 is the maximum; inactive = score below 0.9.
Assays:
[1] = BSK_KF3CT_SRB: Viability Assessment in the BioMAP Diversity Plus: KF3CT Assay (AID 2283069); conditions: primary human keratinocytes with fibroblasts;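 note: total protein by sulforhodamine B staining as a cytotoxicity measure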
Procedure, shortened: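 Keratinocytes co-cultured with foreskin fibroblasts (human primary); chemical added, 24 h; fix 10% TCA, stain 0.1% SRB, A560. Bidirectional fit vs DMSO.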

[2] = read-out: Interleukin-1 alpha (IL1a), IL1A (gene 3552); test: BSK_KF3CT_IL1a: BioMAP Diversity Plus: KF3CT Assay for Interleukin-1 alpha (IL1a) Biomarker Activity (AID 2283070); conditions: primary human keratinocytes with fibroblasts; actives raise or lower the signal
Procedure, shortened: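 Chemicals were dosed onto co-cultured human keratinocytes and foreskin fibroblasts, IL-1a was quantified by ELISA at 24 h, and activity was fitted in both directions relative to DMSO controls.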

[3] = read-out: TIMP metallopeptidase inhibitor 2 (TIMP2), TIMP2 (gene 7077); test: BSK_KF3CT_TIMP2: BioMAP Diversity Plus: KF3CT Assay for TIMP metallopeptidase inhibitor 2 (TIMP2) Biomarker Activity (AID 2283071); conditions: primary human keratinocytes with fibroblasts; actives raise or lower the signal
Procedure, shortened: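 Human primary keratinocyte/foreskin fibroblast co-culture dosed with chemical and sampled at 24 h. TIMP-2 levels quantified by ELISA; bidirectional fitting against DMSO negative control as baseline.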

[4] = read-out: C-C motif chemokine 2 (Homo sapiens) (UniProt P13500); test: BSK_KF3CT_MCP1: BioMAP Diversity Plus: KF3CT Assay for Monocyte Chemoattractant Protein 1 (MCP1/CCL2) Biomarker Activity (AID 2283073); conditions: primary human keratinocytes with fibroblasts; actives raise or lower the signal
Procedure, shortened: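 Human keratinocyte–foreskin fibroblast co-culture; MCP-1 measured by ELISA 24 h after dosing. Bidirectional fit vs DMSO; cytotoxicity tracked by SRB total protein in parallel cultures.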

[5] = read-out: urokinase plasminogen activator (uPA), PLAU (gene 5328); test: BSK_KF3CT_uPA: BioMAP Diversity Plus: KF3CT Assay for urokinase plasminogen activator (uPA) Biomarker Activity (AID 2283075); conditions: primary human keratinocytes with fibroblasts; actives raise or lower the signal
Procedure, shortened: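 ELISA readout of uPA, analyzed for signal gain or loss relative to DMSO, from a human primary keratinocyte–foreskin fibroblast co-culture measured 24 h after chemical treatment.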

[6] = read-out: E-selectin (Homo sapiens) (UniProt P16581); test: BSK_LPS_Eselectin: BioMAP Diversity Plus: LPS Assay for Eselectin Biomarker Activity (AID 2283077); conditions: primary human HUVEC with PBMC; actives raise or lower the signal
Procedure, shortened: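 Human umbilical vein endothelial cells co-cultured with PBMC under LPS stimulation; cell-surface E-selectin measured by ELISA 24 h after dosing. Change in either direction versus DMSO, with SRB total-protein staining in parallel cultures for cytotoxicity.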

[7] = read-out: Interleukin-8 (IL8), CXCL8 (gene 3576); test: BSK_LPS_IL8: BioMAP Diversity Plus: LPS Assay for Interleukin-8 (IL8) Biomarker Activity (AID 2283078); conditions: primary human HUVEC with PBMC; actives raise or lower the signal
Procedure, shortened: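 Human umbilical vein endothelial cells co-cultured with PBMC, LPS-stimulated, exposed to compound for 24 h. IL-8 quantified by ELISA; fitted in both directions against DMSO, with SRB total-protein staining of parallel cultures for cytotoxicity.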

[8] = BSK_LPS_SRB: Viability Assessment in the BioMAP Diversity Plus: LPS Assay (AID 2283079); conditions: primary human HUVEC with PBMC;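 note: total protein by sulforhodamine B absorbance as a cytotoxicity measure; measured one day after compound addition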
Procedure, shortened: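 Co-culture of human umbilical vein endothelial cells and PBMC, read 24 h after dosing. Total protein by 0.1% SRB staining after 10% TCA fixation, absorbance at 560 nm; bidirectional fit against DMSO.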

[9] = read-out: Monocyte Chemoattractant Protein-1 (MCP1), CCL2 (gene 6347); test: BSK_LPS_MCP1: BioMAP Diversity Plus: LPS Assay for Monocyte Chemoattractant Protein-1 (MCP1) Biomarker Activity (AID 2283081); conditions: primary human HUVEC with PBMC; actives raise or lower the signal;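 for AC50: secreted MCP-1 protein quantified by ELISA in culture supernatant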
Procedure, shortened: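 Human umbilical vein endothelial cells co-cultured with PBMC, LPS-stimulated; secreted MCP-1 measured by ELISA 24 h after compound addition. Bidirectional curve fitting against DMSO baseline; SRB total-protein staining in parallel cultures for cytotoxicity.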

[10] = BSK_LPS_PGE2: BioMAP Diversity Plus: LPS Assay for Prostaglandin E2 (PGE2) Biomarker Activity (AID 2283082); conditions: primary human HUVEC with PBMC; actives raise or lower the signal;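 for AC50: secreted prostaglandin E2 measured by ELISA in LPS-stimulated co-culture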
Procedure, shortened: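 HUVEC plus PBMC co-culture stimulated with LPS; secreted PGE2 quantified by ELISA 24 h after chemical dosing. Activity fitted bidirectionally against DMSO as negative control and baseline; parallel SRB total-protein staining served as cytotoxicity check.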

[11] = read-out: Tissue Factor, F3 (gene 2152); test: BSK_LPS_TissueFactor: BioMAP Diversity Plus: LPS Assay for Tissue Factor Biomarker Activity (AID 2283084); conditions: primary human HUVEC with PBMC; actives raise or lower the signal
Procedure, shortened: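 Human umbilical vein endothelial cells co-cultured with PBMC were dosed with compound. Cell-surface CD142 was measured by ELISA 24 h later. Activity was fitted bidirectionally against DMSO, with SRB total-protein staining in parallel cultures for cytotoxicity.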

[12] = read-out: Tumor necrosis factor (Homo sapiens) (UniProt P01375); test: BSK_LPS_TNFa: BioMAP Diversity Plus: LPS Assay for Tumour Necrosis Factor alpha (TNFa) Biomarker Activity (AID 2283085); conditions: primary human HUVEC with PBMC; actives raise or lower the signal
Procedure, shortened: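 Human umbilical vein endothelial cells co-cultured with PBMC were exposed to test chemical and TNFa measured by ELISA 24 h after dosing. Bidirectional curve fitting was done relative to DMSO as negative control and baseline.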

[13] = read-out: Vascular cell adhesion molecule 1 (VCAM1), VCAM1 (gene 7412); test: BSK_LPS_VCAM1: BioMAP Diversity Plus: LPS Assay for Vascular cell adhesion molecule 1 (VCAM1) Biomarker Activity (AID 2283086); conditions: primary human HUVEC with PBMC; actives raise or lower the signal
Procedure, shortened: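 Human umbilical vein endothelial cells co-cultured with peripheral blood mononuclear cells under LPS stimulation were exposed to test chemical for 24 h. VCAM-1 levels were then measured by ELISA, with bidirectional curve fitting relative to DMSO as negative control and baseline.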

CD38, CD38 (gene 952) = test: BSK_SAg_CD38: BioMAP Diversity Plus: SAg Assay for CD38 Biomarker Activity (AID 2283087); conditions: primary human HUVEC with PBMC; actives raise or lower the signal
Procedure, shortened: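 Fluorescence ELISA of cell-surface CD38 served as the read-out, with either increase or decrease fitted against DMSO controls. Cells were a human umbilical vein endothelium plus PBMC co-culture under SEB/TSST-1 stimulation, measured 24 h after dosing.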

CD40, CD40 (gene 958) = test: BSK_SAg_CD40: BioMAP Diversity Plus: SAg Assay for CD40 Biomarker Activity (AID 2283088); conditions: primary human HUVEC with PBMC; actives raise or lower the signal
Procedure, shortened: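 HUVEC plus PBMC co-culture, superantigen-activated, with CD40 read by ELISA 24 h after dosing. Curves fitted in both directions against DMSO. Overt cytotoxicity checked by parallel SRB total-protein staining.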

CD69, CD69 (gene 969) = test: BSK_SAg_CD69: BioMAP Diversity Plus: SAg Assay for CD69 Biomarker Activity (AID 2283089); conditions: primary human HUVEC with PBMC; actives raise or lower the signal;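 for AC50: cell surface CD69 protein quantified by ELISA with fluorescence detection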
Procedure, shortened: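 HUVEC co-cultured with PBMC were dosed with chemical, and CD69 was measured by ELISA with fluorescence read-out 24 h later. Bidirectional curve fitting used DMSO as negative control and activity baseline.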

[14] = read-out: Monocyte Chemoattractant Protein-1 (MCP1), CCL2 (gene 6347); test: BSK_SAg_MCP1: BioMAP Diversity Plus: SAg Assay for Monocyte Chemoattractant Protein-1 (MCP1) Biomarker Activity (AID 2283090); conditions: primary human HUVEC with PBMC; actives raise or lower the signal
Procedure, shortened: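 MCP-1 levels in the endothelial–PBMC SAg co-culture were quantified by ELISA at 24 h post-dosing; both increases and decreases versus DMSO scored. Cytotoxicity monitored by SRB total protein in parallel cultures.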

[15] = read-out: Monokine induced gamma interferon (MIG), CXCL9 (gene 4283); test: BSK_SAg_MIG: BioMAP Diversity Plus: SAg Assay for Monokine induced gamma interferon (MIG) Biomarker Activity (AID 2283092); conditions: primary human HUVEC with PBMC; actives raise or lower the signal
Procedure, shortened: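 HUVEC plus human PBMC co-culture, chemicals dosed and MIG (CXCL9) quantified by ELISA at 24 h. Bidirectional curve fitting against DMSO as negative control and baseline, so both gain and loss of signal count as activity.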

[16] = BSK_SAg_Proliferation: Cell Proliferation Assessment in the BioMAP Diversity Plus: SAg Assay (AID 2283095); conditions: primary human HUVEC with PBMC;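 note: relative cell number as total protein by SRB absorbance in sub-confluent culture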
Procedure, shortened: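 Human umbilical vein endothelial cells co-cultured with peripheral blood mononuclear cells; total protein measured by sulforhodamine B staining (0.1% SRB after 10% TCA fixation), absorbance at 560 nm, at 96 h. Bidirectional fit against DMSO baseline.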

[17] = BSK_SAg_SRB: Viability Assessment in the BioMAP Diversity Plus: SAg Assay (AID 2283096); conditions: primary human HUVEC with PBMC;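 note: cells read one day after compound addition; hits may be either gain or loss of signal compared with DMSO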
Procedure, shortened: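 Total protein by sulforhodamine B staining, 24 h after dosing, in HUVEC–PBMC co-culture; DMSO-referenced bidirectional fitting.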

Measured: AC50

Chain of E-selectin (Homo sapiens) (P16581 whole entry, looked up): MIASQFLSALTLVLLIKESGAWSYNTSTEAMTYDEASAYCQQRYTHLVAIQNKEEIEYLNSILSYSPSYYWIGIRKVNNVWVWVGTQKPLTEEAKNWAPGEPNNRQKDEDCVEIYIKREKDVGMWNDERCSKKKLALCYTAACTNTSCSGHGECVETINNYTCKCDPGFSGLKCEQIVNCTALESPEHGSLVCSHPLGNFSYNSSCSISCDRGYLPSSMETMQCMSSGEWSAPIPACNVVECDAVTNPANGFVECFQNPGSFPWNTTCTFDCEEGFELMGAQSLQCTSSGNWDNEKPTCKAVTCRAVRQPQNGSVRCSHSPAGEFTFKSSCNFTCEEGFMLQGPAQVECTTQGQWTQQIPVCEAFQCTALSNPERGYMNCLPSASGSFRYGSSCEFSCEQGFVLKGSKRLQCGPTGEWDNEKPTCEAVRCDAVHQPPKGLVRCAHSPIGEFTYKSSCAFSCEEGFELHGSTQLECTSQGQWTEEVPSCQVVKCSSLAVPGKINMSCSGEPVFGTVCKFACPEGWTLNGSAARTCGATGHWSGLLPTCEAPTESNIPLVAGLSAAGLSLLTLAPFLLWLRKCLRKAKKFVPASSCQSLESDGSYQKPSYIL
Chain of Tumor necrosis factor (Homo sapiens) (P01375 whole entry, looked up): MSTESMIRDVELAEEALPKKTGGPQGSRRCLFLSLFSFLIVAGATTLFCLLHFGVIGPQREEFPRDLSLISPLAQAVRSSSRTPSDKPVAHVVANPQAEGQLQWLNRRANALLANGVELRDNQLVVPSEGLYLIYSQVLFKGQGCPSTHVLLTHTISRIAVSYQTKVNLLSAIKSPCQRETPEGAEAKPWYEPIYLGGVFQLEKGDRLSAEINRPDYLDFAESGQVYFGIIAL

CN(C)Cc1cc(C(C)(C)C)c(O)c(C(C)(C)C)c1
active: CD69, CD69 (gene 969) 20 µM and 15.4 µM | [16] 17.5 µM and 20 µM
inactive: all other assays above

CN(C)c1ccc(C(c2ccccc2)c2ccc(N(C)C)cc2)cc1
inactive: [1] | [2] | [3] | [4] | [5] | [10] | [11] | [15]
active: [6] 15.6 µM | [7] 15.2 µM | [8] 12.5 µM | [9] 13.2 µM | [12] 1.6 µM | [13] 4.93 µM | CD38, CD38 (gene 952) 20 µM | CD40, CD40 (gene 958) 14.2 µM | CD69, CD69 (gene 969) 20 µM | [14] 12.9 µM | [16] 11.7 µM | [17] 12.6 µM

Cc1cc(-n2nc3ccc(Cl)cc3n2)c(O)c(C(C)(C)C)c1
inactive: all assays above

CC[N+](CC)(CC(=O)Nc1c(C)cccc1C)Cc1ccccc1
active: [7] 0.182 µM
inactive: all other assays above

O=C(C(=O)c1ccccc1)c1ccccc1
active: [7] 0.0917 µM
inactive: all other assays above

CC[N+](CC)(CC(=O)Nc1c(C)cccc1C)Cc1ccccc1 (tested in a mixture with another compound)
inactive: all assays above

CCCCCCC(O)CCCCCCCCCCC(=O)OC (stereo not given)
active: [10] 1.73 µM
inactive: all other assays above
